Sfp PPTase inh = qHTS Assay for Inhibitors of Bacillus subtilis Sfp phosphopantetheinyl transferase (PPTase) | 310,000 tested, 3.5% active | 4'-phosphopantetheinyl transferase ffp (Bacillus subtilis), Q9F4F7 | Biochemical Sfp PPTase activity, qHTS | Potency, µM, inactives show largest response in the series, negative = inhibition, usual class: inhibitors | AID 1490, 2009;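 also: the enzyme is Sfp with the accession as filed and its product quenches rhodamine fluorescence; 0% = enzyme reaction without inhibitor and -100% = no enzyme wells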
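After 15 min at room temperature with compound, 15 nM Sfp received 5 uM rhodamine-CoA plus 12.5 uM BHQ-2-ybbR (50 mM Hepes pH 7.6, 10 mM MgCl2). Rate came from the fluorescence difference over 30 min, ex 525/em 598 nm.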
G9a block = qHTS Assay for Inhibitors of Histone Lysine Methyltransferase G9a. 350,000 tested, 8.8% active. G9a H3K9 monomethylation, AlphaScreen, 2 h. AID 504332, 2011. Histone-lysine N-methyltransferase EHMT2 (Homo sapiens), Q96KQ7. Potency, µM (titrated, usually from 102 µM), for the others: top-dose activity, negative = inhibition, actives largely listed as inhibitors; also: % is scaled to controls: 0 for no effect and ±100 for the full control effect; nearly all actives have a fitted effect of over 75% in size
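Readings reflect AlphaScreen signal from monomethyl-H3K9 antibody detection. HMT at 20 nM; substrate b-H3K9 500 nM; cofactor SAM 20 uM; 2 h RT reaction; compounds tested as titrations in qHTS with 15 min preincubation.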
HP1b binding inh = HTS for Inhibitors of HP1-beta Chromodomain Interactions with Methylated Histone Tails. AlphaScreen HP1-beta / biotin-H3K9me3 peptide binding. Potency, µM (top dose mostly 114 µM), without a hit: at the highest dose activity change, negative = inhibition, hits mostly inhibitors. 390,000 tested, 0.56% active; also: nearly all actives have a fitted effect of over 70% in size
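Compound inhibition of the preformed complex between 50 nM HP1-beta and 50 nM biotinylated H3K9me3 peptide was read by AlphaScreen. Buffer was PBS pH 7.4 with 0.01% Tween-20. Incubations ran 30 min at room temperature, with 10 ug/mL donor/acceptor beads.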
JMJD2A Tudor inh = qHTS Assay for Inhibitors of JMJD2A-Tudor Domain; Lysine-specific demethylase 4A (Homo sapiens), O75164; AlphaScreen JMJD2A-Tudor / H3K4me3 peptide binding; 390,000 tested, 4.4% active; Potency, µM (titrated, usually from 114 µM), inactives show at the top dose activity change, negative = inhibition, hits mostly inhibitors; also: % is scaled to controls: 0 for no effect and ±100 for the full control effect; nearly all actives have a fitted effect of over 50% in size
BAZ2B inh = qHTS Assay for Inhibitors of BAZ2B. Bromodomain adjacent to zinc finger domain protein 2B (Homo sapiens), Q9UIF8. AlphaScreen BAZ2B-H3K14Ac peptide displacement. Potency, µM (top dose mostly 114 µM), inactives show top-dose activity change, negative = inhibition, hits mostly inhibitors. 360,000 tested, 4.4% active. AID 504333, 2011; also: % is scaled to controls: 0 for no effect and ±100 for the full control effect; nearly all actives have a fitted effect of over 60% in size
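Compounds, titrated to a top concentration of 110 uM, were incubated 30 min at room temperature with preformed BAZ2B/acetyl-K14 H3 peptide complex (50 nM each). Proximity signal was measured by AlphaScreen after 20 min with beads.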
PLK1 PBD block = qHTS for Inhibitors of PLK1-PDB (polo-like kinase 1 - polo-box domain): Primary Screen. AID 720504, 2013. Potency, µM, inactives show max response, negative = inhibition, most hits filed as inhibitors. 360,000 tested, 2.8% active. Plk1 PBD binding of FITC phosphopeptide, fluorescence polarization; also: series mostly up to about 57 µM; % is scaled to controls: 0 for no effect and ±100 for the full control effect; nearly all actives have a fitted effect of over 65% in size
Active calls of the source: *; ? = inconclusive; . = no result given; ! = a repeat was not active; [ ] = another dose, or the depositor's remark. Only some compounds are listed: those with a hit (about 12% of all), similar ones and a draw of the others. Calls follow the shape of the dose curve; as a rule, active = well fitted curve in the direction sought with a large enough effect; inconclusive = small, poorly fitted or top-dose-only effect, or another doubt; inactive = no such curve, though single readings can be large; an effect the other way counts as inactive or inconclusive. Potency is read from the fitted curve at half-maximal effect.

SMILES | Sfp PPTase inh | G9a block | HP1b binding inh | JMJD2A Tudor inh | BAZ2B inh | PLK1 PBD block
O=C1c2ccccc2C(=O)C1Cc1cccc2ccccc12 | -19% | 50µM* | -30% | ? | ? | 6.7µM*
Cc1ccn2c(CNCC3COCCO3)c(C(=O)N3CCCCCC3)nc2c1 (stereo not given) | 10% | -21% | 32% | -16% | -30% | 6%
O=C(CSc1nnc(-c2ccccc2)n1Cc1ccco1)Nc1ccc2c(c1)OCCO2 | 45µM* | 40µM* | -1% | -31% | -38% | -16%
c1ccc(CNc2nc(-c3cccnc3)cs2)cc1 | 35µM* | 50µM* | 17% | ? | ? | -10%
COc1ccc(CNC(=O)c2ccc(-c3nc(CSc4ccccc4)c(C)o3)cc2)cc1 | . | -26%[59 µM] | 7% | ? | -7% | .
O=C(Nc1cc2c(cc1C(=O)c1ccc(Br)cc1)OCCO2)c1ccc(Cl)cc1 | . | 17%[59 µM] | 31% | -10% | 2% | .
O=C(NCC1CCCO1)C(c1ccc(F)cc1)N(CC1CCCO1)C(=O)c1ccc(-c2ccccc2)[nH]1 (stereo not given) | -15% | . | 20% | -26% | 40µM* | -7%
Cc1ccc(CS(=O)Cc2ccc(C(=O)NCc3ccccc3Cl)o2)cc1 (stereo not given) | 1% | 79µM*! | 30% | -10% | -4% | -12%
CC(=O)NC1C(O)C[C@@](O)(C(=O)O)OC1[C@@H](O)C(O)CO (stereo not given in full) | 13% | . | . | . | . | .
CN(C)c1ncnc2c1ncn2C1CCCO1 (stereo not given) | . | . | -20% | -12% | . | -3%
CN(C)/N=C/C=C1\CCC/C(=C\c2ccc(F)c(F)c2)C1=O | 8.9µM* | ? | ? | ? | 40µM* | -10%
O=C(COc1ccc(F)cc1Cl)Nc1ccc(N2CCOCC2)cc1N1CCOCC1 | . | 35µM* | -4% | -28% | -10% | -10%
COC(=O)[C@@]12CCCN1[C@H](c1ccc(-c3ccccc3)cc1)[C@H]1C(=O)N(C)C(=O)[C@H]12 | . | 15%[2.33 µM] | 7% | 79µM* | -13% | -13%
O=C(c1ccccc1O)N1CCOCC1 | 12% | -1%[59 µM] | 33% | 2% | -2% | 0%
O=C(Nc1ccc(N2CCOCC2)cc1)c1ccc([N+](=O)[O-])o1 | 15% | ? | 4% | -23% | -12% | -3%
O=C(Nc1ccc(NC(=O)c2ccc(Cl)cc2Cl)cc1)c1ccc2c(c1)OCO2 | -2% | 3% | 29% | 1% | 12% | 0%
CC(C)Cn1c([N+](=O)[O-])nc2c1c(=O)[nH]c(=O)n2C | 3% | -3% | 28% | 5% | -3% | -1%
Cn1cccc1C(=O)N1CCC2(CCN(C(=O)Nc3ccccc3)CC2)CC1 | 7% | 2%[12.7 µM] | . | . | . | .
Cc1ccc(-n2nc(C)c3c(C)cc(=O)n(CC(=O)NCc4ccc(OC(C)C)cc4)c32)cc1 | . | 22%[59 µM] | -9% | -14% | -20% | .
CC(C)c1ccc(CN2CCN(C(=O)CSc3nnnn3C3CC3)CC2)cc1 | . | 12%[12.7 µM] | 29% | -22% | -27% | -1%
CCN1C(=O)[C@H]2[C@H]3CN=C(SCc4ccccc4)N3[C@@](Cc3ccccc3)(C(=O)OC)[C@H]2C1=O | . | . | 21% | 89µM* | . | -20%
O=C(Cc1ccc(Cl)cc1Cl)Nc1cccc(S(=O)(=O)Nc2ccccc2F)c1 | 8.9µM* | 1.6µM* | ? | ? | ? | 1.2µM*
Cc1ccc2cccc(OCC(=O)c3cc(C)n(Cc4ccco4)c3C)c2n1 | 56µM* | ? | . | . | -36% | .
O=C(NNC(=O)c1nn(-c2ccc(F)cc2)ccc1=O)c1ccccc1Cl | 7% | 27% | 50% | -7% | 12% | -1%
N#CC(C#N)=C(N)/C(C#N)=C/c1cc(O)c(O)c(O)c1 | 40µM* | 5.6µM* | 18µM* | 18µM* | 11µM* | 46%
SMILES | Sfp PPTase inh | G9a block | HP1b binding inh | JMJD2A Tudor inh | BAZ2B inh | PLK1 PBD block
Cc1ccc(S(=O)(=O)CCC(=O)NC2CCCC2)cc1 | 11% | 11% | 37% | 5% | -1% | 2%
CCc1ccc(OCc2cc(=O)n3cc(C)sc3n2)cc1 | . | 21%[59 µM] | 44% | 5% | 5% | .
COC(=O)c1c(NC(C)=O)sc2c1CCN(Cc1ccccc1)C2 | -7% | . | 30% | -20% | -5% | -6%
C#CCOCCOCCOCCNc1nc(N2CCN(C(=O)CCCCCCCCCCNC(=O)[C@H](CO)n3cc(CCCSC)nn3)CC2)nc(N2CCN(C(=O)CCCCCCCCCCNC(=O)[C@H](CCCCN)n3cc(CCO)nn3)CC2)n1 | . | . | ? | 56µM* | . | -21%
COc1ccc(-n2c(SCC(=O)Nc3ncc(Cl)cc3Cl)nc3ccccc32)cc1 | ? | 45µM* | . | . | -29% | .
O=C(NN(C(=O)C1CC1)c1nc2ccccc2s1)C1CC1 | -10% | ? | 1% | -16% | -39% | 27µM*
CNc1ccc(Br)cc(C(=O)/C=C/c2cc(OC)ccc2OC)c1=O | -7% | 4.5µM* | -30% | 25µM* | 28µM* | -28%
C=C1CCN(C(C(=O)O)C(C)C)S(=O)(=O)c2ccccc21 (stereo not given) | 3% | . | 9% | -15% | . | .
CC(C)[C@@H](C(=O)N1CCNCC1)n1cc(CCO)nn1 | 15% | ? | 24% | -13% | -22% | -9%
O=C(Nc1nc(=O)n(C(=O)c2cccc(C(F)(F)F)c2)s1)c1ccccc1 | 5% | ? | 77% | -17% | ? | 17µM*
COc1ccc2cc(Br)ccc2c1CC(=O)N1CCCC1 | 6% | 9% | 21% | -4% | -2% | -13%
Cc1ccc(C)c(S(=O)(=O)N/N=C/c2cccnc2)c1 | -9% | ? | 37% | -25% | -1% | -29%
O=C1CCCCCN1CP(=O)(O)CN1CCCCCC1=O | 20% | 50µM* | 18% | -22% | -11% | -9%
COc1ccc(C)cc1-n1nnnc1SCC1CCCO1 (stereo not given) | -6% | 36%[59 µM] | -5% | ? | -1% | 24µM*
CCOc1ccccc1CNC(=O)CSc1n[nH]c(-c2ccccc2Cl)n1 | . | -19%[59 µM] | 16%[57 µM] | -18% | 1% | .
